Laboratory results as given in PubChem BioAssay AID1159580 (chemical genetic matrix, 2015).
In all, about 5,500 compounds went through this assay and about 2,000 (36%) were called active. Not shown: some 18% with an inconclusive outcome. Cut-off read from the data, not from the text of the source: active = normalized growth mostly below about 0.91 (no sharp cut-off); inconclusive = no clear call, values can overlap the other calls; inactive = mostly above about 0.92. Some of the results follow.

Assay: chemical genetic growth profiling, strain panel (AID 1159580);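 note: tested at 20 µM; growth read once vehicle control cultures reached saturation at 30 °C; 1 = growth at the plate median or of vehicle wells; lower values mean less growth of the strain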
Settings: S. cerevisiae deletion strains, growth OD
[1] = locus YAL040C, strain CLN3, active compounds read low
[2] = locus YCL061C, strain MRC1 (second series), active compounds read low
[3] = locus YDR363W, strain ESC2, active compounds read low
[4] = locus YER002W, strain NOP16, active compounds read low
[5] = locus YMR263W, strain SAP30, active compounds read low
[6] = locus YMR307W, strain GAS1, active compounds read low
[7] = locus YNL175C, strain NOP13, active compounds read low
[8] = locus YNL197C, strain WHI3, active compounds read low
[9] = locus YNL224C, strain SQS1, active compounds read low
[10] = locus YNL322C, strain KRE1, active compounds read low
[11] = locus YOR083W, strain WHI5 (second series), active compounds read low
[12] = locus YPL055C, strain LGE1, active compounds read low

Measured: normalized growth

COc1cccc(-c2cc(=O)c3ccccc3o2)c1N
inactive: [1] 0.905 | [2] 1 | [3] 1.04 | [4] 1.02 | locus YJR075W, strain HOC1, active compounds read low 0.992 | [5] 0.997 | [6] 0.992 | [7] 0.922 | [8] 0.937 | [10] 1.01 | [12] 1.01
active: [9] 0.907 | [11] 0.807

O=c1cc(N2CCOCC2)oc2c(-c3ccccc3)cccc12
inactive: locus YAL013W, strain DEP1, active compounds read low 1.03 | [1] 0.996 | [2] 1.01 | locus YDR150W, strain NUM1, active compounds read low 0.992 | [3] 0.995 | [4] 1 | [5] 0.992 | [7] 0.996 | [8] 0.991 | [9] 0.999 | [10] 1.01 | [11] 0.986 | locus YPL241C, strain CIN2, active compounds read low 0.998

COc1ccccc1-c1cc(=O)c2cccc(OC)c2o1
active: locus YBR021W, strain FUR4, active compounds read low 0.795 | locus YDL134C, strain PPH21, active compounds read low 0.865 | locus YDL192W, strain arf1, active compounds read low 0.867 | locus YDR318W, strain mcm21, active compounds read low 0.915 | locus YDR502C, strain sam2, active compounds read low 0.906 | locus YEL061C, strain CIN8, active compounds read low 0.902 | locus YER167W, strain BCK2, active compounds read low 0.899 | locus YGL086W, strain mad1, active compounds read low 0.908 | locus YGL248W, strain PDE1, active compounds read low 0.865 | locus YGR135W, strain pre9, active compounds read low 0.869 | locus YGR229C, strain SMI1, active compounds read low 0.617 | locus YGR252W, strain gcn5, active compounds read low 0.714 | locus YHR030C, strain SLT2, active compounds read low 0.753 | locus YHR129C, strain ARP1, active compounds read low 0.882 | locus YIL066C, strain RNR3, active compounds read low 0.814 | locus YJL095W, strain BCK1, active compounds read low 0.562 | locus YKR001C, strain vps1, active compounds read low 0.855 | locus YLR330W, strain CHS5, active compounds read low 0.798 | locus YLR342W, strain FKS1 (second series), active compounds read low 0.732 | locus YLR371W, strain rom2, active compounds read low 0.839 | locus YLR418C, strain cdc73, active compounds read low 0.642 | locus YMR223W, strain ubp8, active compounds read low 0.886 | locus YNL233W, strain BNI4, active compounds read low 0.795 | locus YNL307C, strain MCK1, active compounds read low 0.758 | locus YOL147C, strain pex11, active compounds read low 0.924 | locus YOR184W, strain ser1, active compounds read low 0.758
inactive: locus YBR229C, strain ROT2, active compounds read low 0.972 | locus YCL029C, strain bik1, active compounds read low 0.987 | locus YDL035C, strain GPR1, active compounds read low 0.894 | locus YDL074C, strain BRE1, active compounds read low 0.824 | locus YDL101C, strain DUN1, active compounds read low 0.909 | locus YDL185W, strain tfp1, active compounds read low 0.986 | locus YDR101C, strain arx1, active compounds read low 0.928 | locus YDR162C, strain NBP2, active compounds read low 0.857 | locus YDR388W, active compounds read low 0.97 | locus YER110C, active compounds read low 1.01 | locus YER155C, strain BEM2, active compounds read low 0.93 | locus YGL078C, strain dbp3, active compounds read low 0.991 | locus YHR079C, strain IRE1 (second series), active compounds read low 0.993 | locus YHR094C, strain hxt1, active compounds read low 1 | locus YHR200W, strain rpn10, active compounds read low 0.939 | locus YIL073C, strain SPO22, active compounds read low 0.875 | locus YIL125W, strain kgd1, active compounds read low 0.989 | locus YIR030C, strain dcg1, active compounds read low 0.977 | locus YJL134W, strain LCB3, active compounds read low 0.974 | locus YJL168C, strain set2, active compounds read low 0.977 | locus YJL187C, strain SWE1 (second series), active compounds read low 0.885 | locus YJR043C, strain POL32, active compounds read low 0.864 | locus YKL009W, strain mrt4, active compounds read low 0.978 | locus YKL068W, active compounds read low 0.998 | locus YKL085W, strain MDH1 (second series), active compounds read low 0.977 | locus YKL085W, strain MDH1, active compounds read low 0.977 | locus YKL190W, strain CNB1, active compounds read low 0.938 | locus YLR039C, strain RIC1, active compounds read low 0.84 | locus YLR058C, strain SHM2, active compounds read low 0.911 | locus YLR102C, strain apc9, active compounds read low 1.01 | locus YLR262C, strain YPT6, active compounds read low 0.855 | locus YLR268W, strain sec22, active compounds read low 0.924 | locus YML016C, strain PPZ1, active compounds read low 0.956 | locus YML032C, strain rad52, active compounds read low 0.92 | locus YML124C, strain tub3, active compounds read low 0.972 | locus YMR078C, strain ctf18, active compounds read low 0.986 | [6] 0.843 | locus YNL067W, strain RPL9B, active compounds read low 0.896 | locus YNL153C, strain GIM3, active compounds read low 0.903 | locus YNL250W, strain rad50, active compounds read low 0.997 | locus YNL271C, strain bni1, active compounds read low 0.983 | locus YNL298W, strain CLA4, active compounds read low 0.963 | locus YNR052C, strain pop2, active compounds read low 0.964 | locus YOL012C, strain htz1 1.7 | locus YOR061W, strain CKA2, active compounds read low 0.976 | locus YOR069W, strain VPS5, active compounds read low 0.951 | locus YOR136W, strain idh2, active compounds read low 0.992 | locus YOR144C, strain elg1, active compounds read low 0.967 | locus YOR316C, strain cot1, active compounds read low 0.991 | [12] 0.826 | locus YPR119W, strain clb2, active compounds read low 1 | locus YPR141C, strain kar3, active compounds read low 1 | locus YPR163C, strain tif3, active compounds read low 0.924 | locus YPR167C, strain met16, active compounds read low 0.964 | strain wtn01, active compounds read low 0.918
